WT yeast gro inh: growth inhibition of WT yeast, mitochondrial fusion screen; mitochondrial fusion phenotypic screen, WT strain; inhibition, % at 10 µM; 190,000 tested, 2.1% active; AID 1362; in the data active = inhibition above about 58%; tested in S. cerevisiae
m-calpain inh: calpain II (pig) inhibition; purified calpain II, fluorogenic peptide substrate, 30 min; inhibition, % at 16 µM; 220,000 tested, 0.37% active; AID 1236;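 active = inhibition above about 50%, limit read from the data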
Lmaj promast: inhibitors of Leishmania major promastigote growth. Leishmania major promastigotes, resazurin fluorescence viability. inhibition, % at 10 µM. AID 1063. 200,000 tested, 9% active; in the data active = inhibition above about 50%;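 note: promastigotes grown with compound for 44 hours at 28 °C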
KCC2 mod: modulates chloride dependent transport by human KCC2; AID 1456; B-score of Tl+ flux slope (higher = more flux/activation; lower = inhibition) at 10 µM; Q9H2X9; 190,000 tested, 2.2% active; KCC2 cells, thallium flux FluoZin-2 fluorescence;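 active = thallium flux slope and its plate-corrected score both differing from the plate sample mean at a set confidence after two filtering rounds, in either direction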;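 note: slope of fluorescence scaled to starting intensity during 10 to 20 s after thallium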
ROMK mod: modulates human ROMK potassium channel activity; B-score at 10 µM; AID 1918; P48048; 130,000 tested, 2% active; Tet-inducible ROMK, thallium flux fluorescence; actives lie on both sides;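 active = signal ratio slope over the read window, or its plate-corrected B-score, at least 3 SD from the plate mean, either direction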;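 note: B-score of the F/F0 ratio slope over 7 to 12 s after thallium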
Target sequence (P48048 whole entry, looked up): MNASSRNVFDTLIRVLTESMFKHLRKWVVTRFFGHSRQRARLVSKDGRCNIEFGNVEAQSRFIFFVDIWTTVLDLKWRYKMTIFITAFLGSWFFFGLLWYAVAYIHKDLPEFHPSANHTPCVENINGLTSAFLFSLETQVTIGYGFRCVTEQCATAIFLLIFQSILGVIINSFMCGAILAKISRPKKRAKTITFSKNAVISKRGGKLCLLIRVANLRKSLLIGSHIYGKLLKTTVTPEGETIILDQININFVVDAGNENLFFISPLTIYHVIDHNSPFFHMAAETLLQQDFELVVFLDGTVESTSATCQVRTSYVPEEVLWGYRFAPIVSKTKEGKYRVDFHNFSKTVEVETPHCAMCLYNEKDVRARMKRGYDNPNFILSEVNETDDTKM
* hit, by the source's call; i = inactive; x = not tested or not shown. Hits are enriched below; roughly 12% of the tested compounds scored in any of these assays.

SMILES	WT yeast gro inh	m-calpain inh	Lmaj promast	KCC2 mod	ROMK mod
Cc1cc(C)n(-c2nc3ccccc3s2)n1	5	-18	-14	-0.35	2
CC(=O)NC(c1ccco1)c1ccc2cccnc2c1O (stereo not drawn)	32	-11	98*	x	0.77
COc1ccccc1NS(=O)(=O)c1cccc(NC(=O)Nc2ccccc2)c1	-3	19	99*	0.016	-0.56
CC(=O)c1c(C)[nH]c(-c2ccccc2)c1C	-1	2	1	-0.31	x
O=C(c1ccccc1)N(Cc1ccccc1)c1ccccn1	-9	17	3	x	0.0097
Oc1ccccc1-c1nc(NCc2ccco2)c2ccccc2n1	5	-34	29	0.97	0
CC1=CC2=NC(=O)/C(=C\c3cc(C)n(-c4cccc(Cl)c4)c3C)C(=N)N2O1	9	-39	-3	-0.056	-0.51
CCCn1c(=O)c2c(C(F)(F)F)cc(-c3ccco3)nc2n(CCC)c1=O	1	i	-1	-0.059	0.62
CCOC(=O)C1(CCCc2ccccc2)CCN(CCCn2cccn2)CC1	7	-7	76*	x	-0.88
Cc1ccc(S(=O)(=O)NCc2ccco2)c(C)c1C	74*	7	-9	0.1	x
O=C(CCC(=O)N(CC(=O)NC1CCCCC1)CC1CCCO1)Nc1nccs1 (stereo not drawn)	-11	7	-2	x	0.16
CCSCCOC(=O)C1=C(C)N(C)C(=O)NC1c1cc(OC)ccc1OC (stereo not drawn)	12	-12	16	4.2*	0.73
OC(COCc1ccc2c(c1)OCO2)CN1CCN(Cc2ccccc2)CC1 (stereo not drawn)	39	-36	89*	-1.5	x
Fc1ccc(Cn2nnnc2CN2CCc3ccccc3C2)cc1	15	-39	-3	-1.7	x
O=C(Nc1ccon1)c1csc2c1CCCC2	13	-60	78*	-0.57	x
Cc1nc2ccc(-c3nc4cc(N)ccc4o3)cc2[nH]1	5	i	53*	0.2	x
O=C(NCCc1c[nH]c2ccccc12)C(=O)NCC(c1cccnc1)N1CCN(c2ccccc2)CC1 (stereo not drawn)	-6	-12	100*	0.12	-0.41
COc1ccc(C(=O)NN/C(=N/S(=O)(=O)c2ccc(C)cc2)c2ccccc2)cc1	x	-7	x	-1.7	x
CCn1c(=O)cc(SCC(=O)Nc2cccc(C)n2)c2ccccc21	11	-13	1	-1.7	-0.018
COc1cc(/C=N/NC(=O)C(=O)NCc2ccco2)cc(Br)c1O	x	26	x	-1.2	x
COc1ccccc1N1CCN(c2nc3c(C)cccn3c(=O)c2C=O)CC1	x	14	-2	-0.26	x
O=C(NC1CC(=O)c2sccc21)c1ccc(Cl)cc1Cl (stereo not drawn)	-2	-5	-8	-0.43	-0.48
O=C(O)c1ccc(Nc2nc(-c3cccnc3)nc3ccccc23)cc1	-8	22	-2	-0.31	x
CC1(C)CC(=O)C=C(N2CCNCC2)C1	-2	3	-3	1.2	x
CC1(C)C(=O)OC(/C=C\c2ccccc2)C(C)(C)C1=O (stereo not drawn)	8	7	-1	0.58	0.096
SMILES	WT yeast gro inh	m-calpain inh	Lmaj promast	KCC2 mod	ROMK mod
COCCCNCCOCCOc1ccc(C)cc1Br	-2	-5	90*	-0.38	-0.1
c1ccc2c(-c3nc(-c4ccncc4)no3)cccc2c1	54	5	-1	0.37	x
S=C(c1ccc2c(c1)OCO2)N1CCCCCC1	-6	10	-6	0.004	x
Cc1cc(C)cc(NC2=CC(=O)CC(c3ccco3)C2)c1 (stereo not drawn)	-27	19	5	0.33	0.79
C=CCNc1nc(Nc2ccc([N+](=O)[O-])cc2)nc(N2CCCC2)n1	25	-11	81*	-1.2	-0.66
COc1ccc(/C=N/Nc2ccccc2)cc1Cn1nc(C)c([N+](=O)[O-])c1C	13	-133	77*	-4.9	-0.21
Cc1ccc(-n2c(SCC(=O)N3CCCC3)nc3c(c2=O)SCC3)cc1	-15	8	-5	-0.97	x
O=C(CSc1nc2ccccc2c(=O)n1CCCN1CCOCC1)Nc1cccc(S(=O)(=O)N2CCCCCC2)c1	-5	-49	74*	0.6	-1.1
CCOC(=O)c1cc(NC(=O)c2ccoc2C)cc(C(=O)OCC)c1	17	38	-2	x	-0.25
OC(CNCc1cccc(Cl)c1)c1ccccc1 (stereo not drawn)	7	11	11	1.1	-0.039
COc1ccc(/C=C/C(=O)NC(=S)N2CCN(c3ccccn3)CC2)cc1OC	16	-20	5	-0.0068	1
c1csc(-c2csc3nc(CN4CCOCC4)nc(NCc4ccc5c(c4)OCO5)c23)c1	64*	25	33	-2.5	x
CCC(=O)NC(=S)NNC(=O)c1ccc([N+](=O)[O-])cc1	-11	10	97*	-0.023	1.3
CCOC(=O)c1cnc(-c2ccccc2)nc1-c1ccccc1	65*	36	24	x	0.058
COC(C[C@@H]1O[C@@H]1C(=O)COCc1ccccc1)OC	x	14	x	0.43	x
Cc1cc(C)c2nc(NNC(=O)c3ccc(S(=O)(=O)N4CCCC(C)C4)cc3)sc2c1 (stereo not drawn)	4	-83	98*	0.3	0.31
Cc1ccc(OCc2ccc(C(=O)Nc3ccc(C(N)=O)cc3)o2)c([N+](=O)[O-])c1	-15	-52	-1	0.037	0.15
O=C(C1=C[C@H](C2CCCCC2)C[C@H](OCCCCO)O1)N1CCN(Cc2ccccc2)CC1	17	6	59*	-0.7	x
CC(C)(C)C(=O)Nc1ccc(N2CCCC2)cc1	-19	-14	5	0.11	x
Cc1cccc(-c2nc3cc(NC(=O)C4CCCO4)ccc3o2)c1 (stereo not drawn)	39	-367	75*	0.44	x
COc1cc(C(=O)NCC(=O)N/N=C(/C)c2cccs2)cc(OC)c1OC	-30	-4	65*	0.042	0.086
COc1ccc(CCNC(=O)c2ccc3c(SCC(=O)O)c4c(nc3c2)CCCC4)cc1OC	-1	-134	-3	-0.93	x
O=C(CN1C(=O)/C(=C\c2cccc(F)c2)Oc2ccccc21)N1CCN(c2ccccn2)CC1	-15	-464	50*	-0.24	-0.9
CN(C)CCCN(C(=O)CCc1ccccc1)c1nc2ccc(Cl)cc2s1	91	-11	87*	-0.65	-1.9
Cc1ccc(-c2nnc(NC3CCCCC3)c3ccccc23)cc1S(=O)(=O)N1CCN(C)CC1	13	-43	96*	x	0.47
COc1cc(/C=N/NC(=O)c2cccc([N+](=O)[O-])c2)cc(OC)c1O	10	26	10	0.076	x
COc1cc(OC)c2nc(C)c3c(c2c1)N(c1ccc(O)cc1)CC3	-4	-8	99*	x	x
CC(C)[C@H](NC(=O)c1ccccc1)C(=O)OCC(=O)c1ccc2c(c1)NC(=O)CO2	2	-16	6	0.37	-0.59
CCOC(=O)C1=C(N)OC2=C(C(=O)CCC2)C1c1ccco1 (stereo not drawn)	14	18	6	x	0.21
CCc1ccc(NC(=S)N(Cc2cccnc2)Cc2ccco2)cc1	8	-8	100*	-0.14	-1.6

Screening data deposited in PubChem by several laboratories.
